ChEMBL document CHEMBL4513216, “Probing the Open Global Health Chemical Diversity Library for Multistage-Active Starting Points for Next-Generation Antimalarials” (ACS Infect Dis, 2020)
Among all 65,000 compounds or so, about 2,100 (3.2%) showed an effect of 50% or more. The median lay at about -52%. This is one part of a sample in which strong results are shown more often than they occur.

System: Plasmodium falciparum
Assay: Screen against P. falciparum Asexual Blood Stage (ABS), at 5uM
Format: functional, Dd2
Details: tested at 5 uM

SMILES	INHIBITION
Cc1ccc(C)c(OCc2nnc(SCC3CCCN(C)C3)o2)c1 (stereo not given)	60.3%
CC(=O)NCC(=O)N1CCC(C2CCN(Cc3ccc(Cl)cc3)C2)CC1 (stereo not given)	5.47%
CCOCCCC(=O)NCC(c1ccccc1)N1CCc2sccc2C1 (stereo not given)	-59.8%
CC(C)(CNC(=O)CCCOc1cccc(F)c1)C(N)=O	44.9%
CC(C)CC(NCc1cscn1)c1ccccn1 (stereo not given)	32.3%
CN1CCOC(CNC(=O)C2(c3ccccc3)CCC2)C1 (stereo not given)	-66.7%
COc1ccc(CNCC2CNc3cc(C)nn3C2)cn1 (stereo not given)	-171%
CC(O)CN1CCC(CNCc2cccc(C(N)=O)c2)CC1 (stereo not given)	-73.1%
CCN1CCn2c(C)cnc2C12CCN(C(=O)CC(C)C)CC2	-55.6%
Cc1cccc(Nc2cc(C3CCCN(CC(N)=O)C3)ccn2)n1 (stereo not given)	-10.4%
CC(C)(CNC(=O)C(C)(C)c1ccccc1F)C(N)=O	-83%
CCC(C)NC(=O)NCCC(=O)N1CCN(c2ccccn2)CC1 (stereo not given)	-15.2%
CC(C)CNC(=O)c1nn(C)c(NC(=O)Cc2ccccc2)c1F	-85.1%
COc1ncccc1CN1C[C@@H]2COC[C@]2(COc2cccnc2)C1	-33.8%
CCOCc1nc(-c2ccc(F)cc2Cl)n(C)n1	-121%
COc1ccc(C[C@H]2CN(C(=O)C3CC3)CC[C@H]2OC)cc1	35.6%
CN(C)C[C@@H]1CN(Cc2ccccc2C#N)C[C@@H]1CO	-47.7%
c1cncc(CN2CC[C@@H]3[C@@H]2CCN3Cc2ccc3c(c2)OCO3)c1	59.5%
Cc1nc(CN2CCCC(N(C)Cc3c(C)noc3C)C2)no1 (stereo not given)	58.6%
CC(=O)Nn1ccc2c(nnc3c(-c4ccccc4)cnn32)c1=O	-65.6%
C[C@@H]1CN(Cc2cc(C3CCCCC3)no2)CC[C@]1(C)O	-6.78%
COc1ccc2nc(C[C@@H]3C[C@@H](C(C)C)[C@H](CN)C=C3C)[nH]c2n1	68.7%
c1cnc(N2CCC3(CCN(CC4CCOCC4)CC3)C2)nc1	-30.1%
Cn1ccnc1CNCCNc1ncc(Cl)cc1Cl	41.8%
CC(C)CN1CC[C@@H]2[C@@H]1CCN2S(=O)(=O)c1cccs1	17.9%
Cc1ncc(CN2CCCC2)c2cc(C(=O)c3ccc(Br)cc3)oc12	67.5%
CCn1cnnc1CNC(=O)N1CCN(c2ccccc2Cl)CC1	-79.9%

SMILES	INHIBITION
Cc1cnc(CN(Cc2cccc(O)c2)CC2CC2)cn1	-23.7%
Cn1cc(CN2CCc3nc(-c4ccccn4)nc(O)c3C2)cn1	-3.83%
COCCN(Cc1cnn(C)c1)c1nc2c(s1)c(C)nn2C	-50.7%
c1nc(CCNc2nc(C3CC3)nc3c2CCNCC3)c[nH]1	-79.3%
CN(Cc1cccc(OCCO)c1)Cc1cccc2ncccc12	-10.8%
O=C(c1cccnc1SCc1ccccc1)N1CCOCC1	-36.4%
CC(C)N1CCc2[nH]nc(C(=O)N3CCOCC3)c2C1	55.6%
Cc1nc(C)n(CC2CCCN(CC(=O)Nc3cc(C)on3)C2)n1 (stereo not given)	3.79%
COCC1Cn2nnc(-c3cnn(C)c3)c2CN1Cc1ccco1 (stereo not given)	-88.9%
CN1[C@H](Cn2cncn2)C[C@@H]2CN(Cc3ccsc3)CC[C@@H]21	38.2%
Oc1coc2cc(OC[C@@H]3CCCN4CCCC[C@H]34)ccc12	-8.29%
Cc1ccccc1CN1CCC(c2nn(CCN)c3nccnc23)C1 (stereo not given)	60.9%
Cc1nn(C)c(C)c1C1CCCN1Cc1nc(C)c2ccccc2n1 (stereo not given)	-19.2%
CCN1CCN2CCCN(S(=O)(=O)c3ccc(C)cc3C)C2C1=O (stereo not given)	64.3%
Fc1cccc(F)c1Cn1c(C2CCCNC2)cc2cccnc21 (stereo not given)	66.1%
CN(C)C(=O)N1CCC2(CCCN(CCOc3ccccc3)C2)C1 (stereo not given)	40.1%
CC(C)c1ccc(C(CN)N2CCc3sccc3C2)cc1 (stereo not given)	69.8%
Cc1cccn2c(CC(=O)N3CCC(CCn4cccn4)CC3)cnc12	-1.65%
CCN1CCN(S(=O)(=O)c2cc(C)c(Cl)cc2Cl)CC1	64.3%
C/C=C(\C)CN1C[C@H](c2cccc(OC)c2)[C@@H](N)C1	65.6%
CN(C)c1nc2c(c(N(C)Cc3n[nH]c4c3CCCCC4)n1)CCNC2	40%
Cc1ccc(S(=O)(=O)N2C[C@H]3C[C@H](NC(=O)c4cc[nH]n4)[C@H]3C2)cc1	-17.3%
CC(C)CS(=O)(=O)N1CCC2(CN(c3cccc(F)c3)C(=O)CN2C)C1 (stereo not given)	-101%
Cc1nc(CN2CC(Cc3ccccc3)CC2=O)no1 (stereo not given)	-37.6%
Cc1cc(C)c(CNC(=O)N2CCCC2c2cc(C)on2)c(=O)[nH]1 (stereo not given)	-65.3%
CCn1c(CN2CCN(CC(N)=O)CC2)nc2c(F)cccc21	-147%
CC(=O)N1CCc2nc(-c3ccccc3)nc(NC(C)C)c2CC1	-25.6%

SMILES	INHIBITION
CN(C)[C@H]1CCN(c2ccnc(C(=O)NCc3ccco3)c2)C1	-95.2%
Cc1cnn(C2CCCN(C(=O)c3cccc4c3OCO4)C2)c1 (stereo not given)	-116%
NCCc1nc(N(Cc2cncs2)C2CC2)c2ccccc2n1	-30.2%
Cc1noc(CN(C)CC2CCN(CCO)CC2)n1	-64%
Cc1cc2n(n1)CCN(c1nc(N)nc3c1CCNCC3)C2	-75.3%
COCCn1cncc1Cn1cccc(C(F)(F)F)c1=O	-90.4%
Cc1ccc(CN(CCCn2ccnc2)Cc2c[nH]nc2C(C)(C)C)s1	33.5%
O=C(O)c1ccccc1CN1CCC2(Cc3ccccc3CNC2=O)C1 (stereo not given)	-111%
Cn1cc(CNCCc2cccnc2)c(-c2cccnc2)n1	-35.7%
CCOCc1cnc2n1CCN(C(=O)c1cn(C)c3ccccc13)C2C (stereo not given)	-9.29%
O=S(=O)(c1ccc(-c2cnco2)cc1)N1CCC2(CCCNC2)C1 (stereo not given)	47%
Cc1cc(CN(C)Cc2ccccc2N2CCCCC2)n[nH]1	67.5%
O=S(=O)(Nc1ccc(Oc2ccc3c(c2)OCO3)cc1)N1CCCCC1	-59.9%
COc1ccccc1C(=O)N1CCOCC1c1c(C)n[nH]c1C (stereo not given)	57.5%
O=C(c1occc1CN1C(=O)Cc2ccccc21)N1CCCCCC1	3.14%
CN1CCN(c2ccc3ccc(C(=O)N4CCCO4)cn23)CC1	6.88%
c1cc(NCc2ccncc2)nc(C2CCCNC2)c1 (stereo not given)	-2.22%
CO[C@H]1CN(C(C)C)C[C@@H]1NC(=O)c1cc(COc2ccccc2)[nH]n1	57.2%
Nc1ccc(CC2CCCN(Cc3c[nH]cn3)C2)nn1 (stereo not given)	-87%
CCOc1ncnc2c1CCN(C(=O)NCc1cccnc1)CC2	-58.1%
c1ccc(-c2nc3c(c(NCCc4c[nH]cn4)n2)CCNC3)cc1	51.1%
Cn1nc(CN2CCCC2)c2c1CN(CC1CC1)CC2	-16.8%
CCOc1cc(Cl)c(CN2CCC3(CCCNC3=O)C2)cc1OC (stereo not given)	-15.1%
Cc1ccccc1-c1cc(C(=O)N2CCCC(n3ccnc3C)C2)[nH]n1 (stereo not given)	-29.5%
Cc1noc(C)c1C(=O)N1CCC(Nc2cccnn2)CC1	-19.3%
CN(Cc1ccc(-n2cccn2)cc1)c1nc(N)nc2c1CCNCC2	58.4%
COc1cccc(N2CCN(Cc3nccn3C(C)C)CC2=O)c1	-72.4%

SMILES	INHIBITION
O=C(c1cnco1)N1CCC(Cc2cccc3ncccc23)CC1	-2.05%
Fc1ccc(CNCC2OCCc3cn(CC4CC4)nc32)cc1 (stereo not given)	68.9%
Cn1cc(C2CCCN2Cc2csc(Cc3ccccc3)n2)cn1 (stereo not given)	13.8%
O=C1CCC2(CCC(NCc3cccnc3)CC2)N1Cc1ccccc1 (stereo not given)	-16.6%
O=C1CCC2(CCCN(C(=O)c3cnccn3)CC2)N1 (stereo not given)	51.9%
c1cncc(N2CCCn3nnc(CN4CCCCC4)c3C2)c1	-88.4%
COc1ccsc1C(=O)Nc1cc(CN2CCOCC2)ccc1C	-12.8%
CC(C)CN1CCN(C(=O)CCn2cccn2)CC1	67.8%
Cc1nc(COC[C@@H]2CCC[C@@]23CNCCO3)cs1	47.5%
CCc1cnc(NC(=O)NC2CCN(C)CC2)s1	-80.8%
COc1c(CNCc2cccnc2N2CCN(C)CC2)c(C)nn1C	-95.3%
c1cnnc(N2CCCC2CNCc2csc(-c3ccco3)n2)c1 (stereo not given)	41.4%
Cc1[nH]/c(=N\C(=O)c2csc(NCC(C)C)n2)sc1C	-31.9%
COc1ccccc1N1CCC(CNS(=O)(=O)c2cccs2)C1 (stereo not given)	7.44%
Cc1cc(C)n(CC2CCCN2C(=O)c2cn[nH]c2C)n1 (stereo not given)	-90%
Cc1nn(C)c(N2CCCN(C)CC2)c1CNC(=O)CCC(C)C	-12.6%
Cn1ccnc1C(NCc1csc(Br)c1)c1ccccc1 (stereo not given)	28.4%
Cc1cnc(NCc2csc(C(C)C)n2)nc1-c1cnn(C)c1	-52.9%
CNC(=O)c1cc2c(nc1NCC(C)C)CCN(c1ncccn1)CC2	-98.4%
CCS(=O)(=O)N1CCC2(CCCN(Cc3ccc(F)c(F)c3)C2=O)C1 (stereo not given)	-68%
CN1[C@H](CN2CCCC2)C[C@@H]2CN(Cc3ccoc3)CC[C@@H]21	58.5%
COc1cc(C)sc1C(=O)NCCNc1ccccc1	18.7%
O=C(C[C@@H]1COC[C@H]2CN(Cc3ccncc3)C[C@@H]12)N1CCOCC1	-108%
COc1cccc(C(=O)N2C[C@@H](c3ccccc3)[C@@H]3NCCCC[C@@H]32)c1	16.7%
